Records with an inconclusive call do not appear. A call without a number means that no potency is given here. Active and inactive are the calls of the source. Calls come from the whole dose curve; as a rule, active = well fitted inhibition curve with a large enough effect; inconclusive = small, poorly fitted or top-dose-only effect; inactive = flat fitted curve, though single readings scatter. Where a SMILES comes first, the peptide text is derived from it. [ ]: non-standard residue; d: D form. The star is where a group is joined. Dolaproine = CO[C@@H]([C@@H]1CCCN1)[C@@H](C)C(=O)O; Dil = CC[C@H](C)[C@H](NC)[C@@H](CC(=O)O)OC; Doe = c1ccc(C[C@H](N*)c2nccs2)cc1; Aib = CC(C)(N)C(=O)O
Target: Phospholipid hydroperoxide glutathione peroxidase GPX4 (Homo sapiens) (UniProt P36969)
Test: Primary qHTS Assay for Inhibitors of Recombinant Selenoprotein Glutathione Peroxidase 4 (GPX4) (AID 1845192); note: nearly all actives have a fitted effect of over 65% in size
Settings: recombinant GPX4, GR-coupled NADPH fluorescence, 15 min; series mostly up to 50 µM
Description: Assay Provider: Elias S.J. Arner MD PhD.
Department of Medical Biochemistry and Biophysics
Karolinska Institutet, Solna, Stockholm, Sweden
Selenoprotein glutathione peroxidases (GPX), like the ubiquitously expressed GPX1 and the ferroptosis modulator GPX4, enact their antioxidant activities by reducing hydroperoxides using glutathione. […] GPX1 and GPX4 inhibitors have thus shown promise as anti-cancer agents. Existing inhibitors are often promiscuous, or modulate GPX activity only indirectly, so novel direct inhibitors identified through screening against GPX1 and GPX4 could be valuable. Here, we developed optimized glutathione reductase (GR)-coupled GPX assays for the biochemical high-throughput screen (HTS) of almost 12,000 compounds with known mechanisms of action. Initial hits were triaged using a GR counter-screen, assessed for isoform specificity using a separate GPX2 assay, and were assessed for general selenocysteine-targeting activity using a thioredoxin reductase (TXNRD1) assay. With this suite of assays, we identified novel GPX1/GPX2- and GPX4-specific inhibitors and can here present a validated pipeline for future discovery research for selenoprotein-targeting agents.
SEQUENCE No. (e.g., 1, 2, 3, etc.); […] (e.g., Cells, Incubation, Reagent, etc.); VALUE; DESCRIPTION.
1; Reagent 1; 3 uL; 333.33 nM GPx4 enzyme or no enzyme control in 1536-well, black, solid Greiner assay plate.
2; Compound; 25 nL; Kalypsis pin tool (Wako USA) equipped with a 1536-well pin head.
3; Incubation; 30 min; room temperature.
4; Reagent 2; 1 uL; 500 nM GR, 5 mM GSH, 2.5 mM NADPH solution
5; Reagent 3; 1 uL; 2.5 mM CHP in 50% EtOH.
6; Detection; Fluorescence; ViewLux microplate reader, excitation 340 nm and emission 450 nm.
7; Incubation; 15 min; room temperature.
8; Detection; Fluorescence; ViewLux microplate reader, excitation 340 nm and emission 450 nm.
NOTES (numbers refer to Sequence numbers above)
1. 3 µL of 333.33 nM GPX4 and 0.016% BSA in assay buffer (50 mM Tris-HCl, 2 mM EDTA (pH 7.5), 150 mM NaCl) was added to columns 3-48 of 1536-well plates using a BioRAPTR Flying Reagent Dispenser (Let's Go Robotics (LGR), Carlsbad, CA). A no-enzyme control (0.01% BSA in TES assay buffer) was added to columns 1-2.
2. 25 nL, library and DMSO controls were added to each well with a pin tool (Kalypsys).
3. The assay plates were incubated for 30 minutes at room temperature.
4. 1 µL of master mix (500 nM glutathione reductase (GR), 5 mM reduced glutathione (GSH), 2.5 mM NADPH in assay buffer) was added.
5. 1 µL of cumene hydroperoxide (CHP) ([2.5 mM] in 50% EtOH) was then added within 5 minutes to initiate the reaction. Final concentrations were: 200 nM GPX4, 1 mM GSH, 0.5 mM CHP, 0.5 mM NADPH, 100 nM GR, 0.01% BSA.
6. Initial fluorescence readout (t=0) at 340/450 nm was measured using a ViewLux multimodal detector (PerkinElmer, Waltham, MA).
8. Endpoint fluorescence readout (t=15) at 340/450 nm was measured 15 min after room temperature incubation.

Sequence of Phospholipid hydroperoxide glutathione peroxidase GPX4 (Homo sapiens) (P36969 whole entry, looked up): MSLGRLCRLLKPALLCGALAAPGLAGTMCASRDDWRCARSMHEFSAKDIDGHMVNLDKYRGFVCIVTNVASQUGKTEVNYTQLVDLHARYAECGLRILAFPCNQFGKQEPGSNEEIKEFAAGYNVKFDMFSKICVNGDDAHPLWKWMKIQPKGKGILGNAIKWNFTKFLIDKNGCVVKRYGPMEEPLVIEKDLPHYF

| SMILES | Potency |
| --- | --- |
| COC1(C[S@@](=O)c2ccccc2)CCN(CCc2c[nH]c3ccc(F)cc23)CC1 | inactive |
| COc1cc(C(=O)N2CC[C@@H](O)[C@@H](N)C2)cc2nc(-c3cc4ccccc4n3CC3CC3)n(C)c12 | inactive |
| CN(C(=O)CN1C(=O)COc2cc(Cl)c(Cl)cc21)[C@@H](CN1CCCC1)c1ccc(-c2cccc(C(N)=O)c2)cc1 | inactive |
| CC(C)[C@H]1OC(=O)[C@H](Cc2ccccc2)N(C)C(=O)[C@@H](C(C)C)OC(=O)[C@H](Cc2ccccc2)N(C)C(=O)[C@@H](C(C)C)OC(=O)[C@H](Cc2ccccc2)N(C)C1=O | inactive |
| COC1CC(OC2CCC3(C=O)C(CCC4C3CCC3(C)C(C5=CC(=O)OC5)CCC43O)C2)OC(C)C1O (stereo not given) | inactive |
| Fc1cc(F)c2c(c1)[C@H]1C=CC[C@H]1C(c1cccnc1)N2 (stereo not given in full) | inactive |
| COC(=O)C1=COC(C)C2CN3CCC4(C(=O)Nc5ccccc54)C3CC12 (stereo not given) | inactive |
| C[C@@H]1CN(Cc2ccc(F)cc2)CCN1C(=O)COc1ccc(Cl)cc1NC(N)=O | inactive |
| CC1CCCC(O)CC(=O)Cc2cc(O)cc(O)c2C(=O)O1 (stereo not given) | inactive |
| COc1ccc(CCNCc2ccc(OC)c3ccccc23)cc1 | inactive |
| OCc1nnc2n1-c1ccc(Cl)cc1C(c1ccccc1Cl)=NC2 | inactive |
| C[C@@H]1C[C@@H](O)[C@]2(O)O[C@@H]3C[C@@]4(C=O)C(CC[C@@H]5C4CC[C@]4(C)[C@@](O)(C6=CC(=O)OC6)CC[C@]54O)C[C@H]3OC2O1 (stereo not given in full) | inactive |
| COc1ccc2c(c1)c(CCN(C)C)cn2S(=O)(=O)c1ccccc1 | inactive |
| CC(=O)NCCCOc1ccc(C(=O)N2CCC(N3C(=O)CCc4ccccc43)CC2)cc1 | inactive |
| CC(=O)OC[C@]12C[C@H](O)C(C)=C[C@H]1O[C@@H]1[C@H](O)[C@@H](OC(C)=O)[C@@]2(C)[C@]12CO2 | inactive |
| C[C@H](Nc1ncnc2nc[nH]c12)c1nc2ccc(F)cc2c(=O)n1-c1ccccc1 | inactive |
| CC(=O)O[C@H]1CC[C@@]2(CI)C(=CC[C@@H]3[C@@H]2CC[C@]2(C)C(=O)CC[C@@H]32)C1 | inactive |
| COC1CCCC(C)OC(=O)Cc2cc(O)cc(O)c2C(=O)C1 (stereo not given) | inactive |
| C[C@]12CC[C@H](O)C[C@@H]1CC[C@@H]1[C@@H]2CC[C@]2(C)[C@@H](C3=CC(=O)OC3)CC[C@]12O | inactive |
| C=C1C2(C)CC3C(C)(O)C4=CC(=O)OC(C)(C)C4=CCC3(C)C13C(=O)OC(C)C3(O)C2=O (stereo not given) | inactive |

| SMILES | Potency |
| --- | --- |
| NC(=O)c1ncn2c1CN=C(c1ccccc1Br)c1cc(F)ccc1-2 | inactive |
| C=CC(C)(C)C12C=C(O)C(=O)N3/C(=C\c4cnc[nH]4)C(=O)NC31N(OC)c1ccccc12 (stereo not given) | inactive |
| CCC(C)C1NC(=O)C(C(C)=O)=C1O (stereo not given) | inactive |
| C[C@@H](CN1CCC2(CC1)C(=O)NCN2c1cccc(F)c1)NC(=O)c1ccc(Br)cc1 | inactive |
| O=C(OC[C@H]1O[C@@H](Oc2ccc(O)cc2CO)[C@H](O)[C@@H](O)[C@@H]1O)c1ccccc1 | inactive |
| CC(=O)O[C@H]1CN2CCC1CC2 | inactive |
| C=C1C(=O)O[C@@H]2[C@H]3C(=C)[C@@H](O)C[C@H]3C(=C)C[C@@H](O)[C@@H]12 | inactive |
| CCOc1ccc(Oc2ccc(OCc3cc(F)ccc3F)cc2)c(N)c1 | inactive |
| C=C1[C@@H](O)[C@]2(O)OC[C@]34C2[C@]2(C)C(C[C@H]3OC(=O)[C@H](O)[C@@]14O)C(C)=CC(=O)[C@H]2O (stereo not given in full) | inactive |
| NCCCCCNC1(c2ccccc2)CCCCC1 | inactive |
| C1=C(c2cnc[nH]2)c2ccsc2CC1 | inactive |
| CC(=O)OC[C@]12C[C@H](O)C(C)=C[C@H]1O[C@@H]1[C@H](O)[C@@H](O)[C@@]2(C)[C@]12CO2 | inactive |
| CO/C1=C\C(C)=C\[C@@H](C)[C@@H](O)[C@@H](C)C/C(C)=C/C=C/[C@H](OC)[C@@H]([C@@H](C)[C@@H](O)[C@H](C)[C@@]2(O)C[C@@H](O)[C@H](C)[C@@H](C(C)C)O2)OC1=O | inactive |
| C=C1[C@@H](C)[C@H]2[C@H](Cc3ccccc3)NC(=O)[C@]23[C@H](OC(C)=O)/C=C/[C@](C)(O)C(=O)[C@@H](C)C/C=C/[C@H]3[C@@H]1O | inactive |
| C=C[C@H]1CN2CCC1C[C@H]2[C@H](O)c1ccnc2ccccc12 (stereo not given in full) | inactive |
| CN(C)c1cc2c(cc1Sc1nc3c(N)nccc3n1CCNCC(C)(C)C)OCO2 | inactive |
| CC[C@H](C)[C@@H]([C@@H](CC(=O)N1CCC[C@H]1[C@H](OC)[C@@H](C)C(=O)N[C@@H](Cc1ccccc1)c1nccs1)OC)N(C)C(=O)[C@@H](NC(=O)C(C)(C)N)C(C)C (H-[Aib]V[Dil][Dolaproine]-Doe) | inactive |
| CO[C@@H]1C[C@H](O[C@H]2CC[C@@]3(C)C(CCC4C3CC[C@]3(C)[C@@H](C5=CC(=O)OC5)[C@@H](OC(C)=O)CC43O)C2)O[C@H](C)[C@@H]1O[C@H]1O[C@H](CO[C@@H]2O[C@H](CO)[C@@H](O)[C@H](O)[C@H]2O)[C@@H](O)[C@H](O)[C@H]1O (stereo not given in full) | inactive |
| CC(=O)O[C@@H]1[C@@H](O)[C@H]2O[C@@H]3C=C(C)[C@@H](O)C[C@]3(CO)[C@]1(C)[C@]21CO1 | inactive |
| COC(=O)CC1CC2(C(=O)c3c(O)cccc3C2(O)C(=O)OC)C(C)O1 (stereo not given) | inactive |

From PubChem BioAssay (NCATS)
